{"source": "PubChem BioAssay AID938", "about": "(National Center for Advancing Translational Sciences (NCATS), 2007)", "note": "The whole screen tested about 73,000 compounds, of which about 1,800 (2.5%) were called active. A call without a number means that no potency is given here. Another 13% or so got no clear call; they are omitted. Many of the other results were omitted from the sample, so actives are more common in it than they were. Values without a mark were called inactive. Calls follow the shape of the dose curve; as a rule, active = well fitted activation curve with a large enough effect; inconclusive = small, poorly fitted or top-dose-only effect; inactive = no such curve, though single readings can be large or run the other way.", "data": [{"test": "qHTS Assay for Agonists of the Thyroid Stimulating Hormone Receptor: Activators of Intracellular cAMP Concentrations in Parental HEK 293; also: nearly all actives have a fitted effect of over 55% in size; also: potency is read from the fitted curve at half-maximal effect", "conditions": "parental HEK293 CNG cAMP sensor, membrane potential fluorescence; series mostly up to 57.1 µM", "how_it_was_run": "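Counterscreen for endogenous-receptor signalling: CNG-channel HEK 293 cells report cAMP rise by membrane depolarization. After 60 min dye equilibration with 100 uM RO 20-1724, compounds incubated 30 min before bottom-read fluorescence at 590 nm.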", "values": [{"compound": "Cc1cc(C)n(-c2nc(SCC(=O)N3CCCC3)c3c4c(sc3n2)CCCC4)n1", "Potency": "inactive"}, {"compound": "N#CC1=C(SCc2ccccc2)NC(=O)C(C#N)C12CCCC2", "note": "(configuration not stated)", "Potency": "31.6 µM (active)"}, {"compound": "Cc1nc2c(c(=O)n1Cc1ccco1)c1nc3ccccc3nc1n2Cc1ccccc1", "Potency": "inactive"}, {"compound": "C/C(=C\\C(=O)c1ccccc1)Nc1cccc(O)c1", "activation": "5.02% [at 11.4 µM]"}, {"compound": "c1ccc(-n2nnnc2N2CCOCC2)cc1", "Potency": "inactive"}, {"compound": "CCC(c1nnnn1C1CCCC1)N1CCN(C(=O)c2ccco2)CC1", "note": "(configuration not stated)", "Potency": "inactive"}, {"compound": "O=C(Cn1nc(C(F)(F)F)c2c1CCC2)NCc1ccc(F)cc1", "Potency": "inactive"}, {"compound": "O=C(c1cccc(F)c1)N1CCC2(CCCN(Cc3ccncc3)C2)CC1", "Potency": "inactive"}, {"compound": "Cc1cccc(CC(=O)Nc2c3c(nn2-c2cccc(Cl)c2)CS(=O)C3)c1", "note": "(configuration not stated)", "Potency": "10 µM (active)"}, {"compound": "c1ccc(CSc2nnc(-c3ccco3)c(-c3ccco3)n2)cc1", "Potency": "inactive"}, {"compound": "c1ccc(CSc2nnc(-c3ccco3)n2Cc2ccccc2)cc1", "Potency": "15.8 µM (active)"}, {"compound": "COC(=O)[C@@]1(Cc2ccc(F)cc2)[C@@H]2[C@@H](CC(=O)[C@H]2CC(=O)C(=O)N2CCCC2)CN1C(=O)c1ccccc1", "Potency": "inactive"}, {"compound": "CC(=O)OCC1OC(C#Cc2ccccc2Cl)C=CC1OC(C)=O", "note": "(configuration not stated)", "activation": "-0.512% [at 11.4 µM]"}, {"compound": "c1ccc(Oc2ccccc2)cc1", "Potency": "inactive"}, {"compound": "O=C1CSC(c2cccc(F)c2)N1c1ccccc1F", "note": "(configuration not stated)", "Potency": "inactive"}, {"compound": "S=c1c2[nH]cnc2ncn1CCSc1ncnc2nc[nH]c12", "activation": "-1.69% [at 11.4 µM]"}, {"compound": "CC(C)(C)NC(=O)C(c1ccco1)N(Cc1ccc2c(c1)OCO2)C(=O)Cn1nnc2ccccc21", "note": "(configuration not stated)", "Potency": "15.8 µM (active)"}, {"compound": "Oc1c(Cl)cc(Cl)c(Cl)c1Cc1c(O)c(Cl)cc(Cl)c1Cl", "Potency": "10 µM (active)"}, {"compound": "COC(=O)[C@@]1(Cc2ccc(F)cc2)[C@H]2c3cc(C(=O)N4CCCC4)n(C[C@H](O)CO)c3C[C@H]2CN1C(=O)c1ccccc1", "Potency": "inactive"}, {"compound": "Cn1c(=O)c2c(nc(N3CCCCCC3)n2CC(O)COc2ccc(Cl)cc2)n(C)c1=O", "note": "(configuration not stated)", "Potency": "inactive"}, {"compound": "COc1ccccc1NC(=O)C1=C(C)Nc2nnnn2C1c1cccc(Br)c1", "note": "(configuration not stated)", "Potency": "inactive"}, {"compound": "Cc1cc(C)nc(N2CCN(c3ncnc4c3oc3ccccc34)CC2)n1", "Potency": "inactive"}, {"compound": "O=C(CSc1nnc(-c2cccs2)n1Cc1ccco1)c1ccc2c(c1)OCO2", "Potency": "31.6 µM (active)"}, {"compound": "COc1nc(OC)nc(N(C)CCO)n1", "Potency": "inactive"}, {"compound": "CCOC(=O)C1CCN(C(c2cc3cc(C)cc(C)c3[nH]c2=O)c2nnnn2C2CCCCC2)CC1", "note": "(configuration not stated)", "Potency": "inactive"}, {"compound": "CCOC(=O)c1ccc(N2C(=O)CC(N3CCC(C(=O)OCC)CC3)C2=O)cc1", "note": "(configuration not stated)", "Potency": "inactive"}, {"compound": "COc1ccc(OCc2cccc(C(=O)N3CCCC3)c2)cc1", "Potency": "inactive"}, {"compound": "COc1cccc([C@H]2Oc3ccc(OC)cc3/C(=N\\OCC[C@@H]3C=C[C@H](OC(C)=O)[C@H](COC(C)=O)O3)[C@@H]2O)c1", "activation": "1.81% [at 11.4 µM]"}, {"compound": "C/C(CCN1CCCCc2nc(C)c(C)cc21)=N\\O[C@@H](C)c1cn([C@@H]2COC[C@@H]2O)nn1", "activation": "6.27% [at 11.4 µM]"}, {"compound": "Cc1ccc(N(CC(O)CN2CCCC2)S(=O)(=O)c2ccccc2)cc1", "note": "(configuration not stated)", "activation": "9.44% [at 11.4 µM]"}, {"compound": "Clc1ccccc1-c1cc(NCCN2CCOCC2)ncn1", "Potency": "inactive"}, {"compound": "Cc1nc2nc[nH]n2c(=O)c1NC(=O)c1cccc(OCC(C)C)c1", "Potency": "inactive"}, {"compound": "N#Cc1nc(-c2ccc(OCc3ccccc3)cc2)oc1NCCCN1CCOCC1", "Potency": "inactive"}, {"compound": "O=C(c1csnn1)N1CCC[C@@]2(CCN(c3cccc(-c4ccccc4)c3)C2)C1", "Potency": "inactive"}, {"compound": "Brc1cc(Br)c(Oc2cc(Br)c(Br)cc2Br)cc1Br", "Potency": "inactive"}, {"compound": "c1ccc(COc2nsnc2N2CCOCC2)cc1", "Potency": "inactive"}, {"compound": "COC(=O)CSC1=C(C#N)C(c2ccccc2OC)C(C(=O)OC)C(=O)N1", "note": "(configuration not stated)", "activation": "-3.31% [at 11.4 µM]"}, {"compound": "COC(=O)[C@@]1(Cc2ccc(F)cc2)[C@H]2c3cc(C(=O)N4CCCC4)n(Cc4ccc(OC(F)(F)F)cc4)c3C[C@H]2CN1C(=O)c1ccccc1", "Potency": "1.58 µM (active)"}, {"compound": "Fc1ccc(-c2nnc(CSc3nnc(-c4ccc5c(c4)OCO5)o3)o2)cc1", "Potency": "25.1 µM (active)"}, {"compound": "CCOC(=O)NCc1ccc2c(c1)OCO2", "Potency": "inactive"}, {"compound": "Cc1ccc(Cn2c(C)nc3c(c2=O)c2nc4ccccc4nc2n3Cc2ccco2)cc1", "Potency": "inactive"}, {"compound": "CNc1cc(-c2c(C)noc2C)ncn1", "Potency": "3.98 µM (active)"}, {"compound": "CC(=O)c1nc(N2C(=O)C3CC=C(C)CC3C2=O)sc1C", "note": "(configuration not stated)", "Potency": "inactive"}, {"compound": "CC(=O)c1cnc(Nc2nc(C)c3cc(C)ccc3n2)nc1C", "Potency": "inactive"}, {"compound": "O=C(Nc1ccc(S(=O)(=O)N2CCCCC2)cc1)c1cnccn1", "Potency": "inactive"}, {"compound": "COc1ccc(-c2nc(CS(=O)CC(=O)N3CCc4ccccc4C3)c(C)o2)cc1", "note": "(configuration not stated)", "Potency": "inactive"}, {"compound": "CCc1cccc(C)c1NC(=O)CSc1nnc(-c2ccco2)n1N", "Potency": "inactive"}]}]}
